# This is a sample that favours compounds with a hit; in the whole collection about 4.8% have one here.
# hgDAF-12 ag = H. glycines DAF-12 receptor agonists, primary screen, cell-based, luminescence, HEK293, GAL4 fusion, UAS-luciferase; AID 687014, 2013; HEK293 GAL4-hgDAF12 UAS-luciferase reporter, agonist luminescence; normalized to butyrate control; activation, % at 6.8 µM; 1.8% of 370,000 active; Nuclear hormone receptor DAF-12 (Heterodera glycines), GAL4 fusion;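 active = activation above a cutoff set at the mean of all screened compounds plus 3 SD, cut at about 10% in these data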;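 also: 0% = DMSO wells and 100% = sodium butyrate wells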
# ssDAF-12 act = S. stercoralis DAF-12 nuclear receptor activators, primary screen, cell-based, luminescence, HEK293, GRIP1 co-expression, lit1-tk-luc; activation, % at 6.8 µM; 1% of 370,000 active; HEK293 ssDAF-12/GRIP1 lit1-tk-luc reporter; % of 3 µM dafachronic acid response; AID 652126, 2013;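 active = activation above the mean over all tested compounds plus 3 SD, cut at about 0.9% in these data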;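 also: 0% = DMSO-only wells and 100% = 3 µM delta7-dafachronic acid wells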
# DAX1 inh-1 = DAX1 (NR0B1) inhibitors, primary screen, cell-based, HEK293, Gal4-DAX1, luciferase luminescence | HEK293 Gal4-DAX1 luciferase reporter | inhibition, % at 6.75 µM | 0.99% of 340,000 active | Nuclear receptor subfamily 0 group B member 1 (Homo sapiens), P51843;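 active = inhibition above the mean over all tested compounds plus 3 SD, cut at about 4.2% in these data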;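 also: 0% = DAX1-transfected cells with DMSO and 100% = empty-vector control cells with DMSO; inhibition shows as a rise in luminescence from relieved DAX1 repression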
# Target sequence (P51843 207-470 limits assumed): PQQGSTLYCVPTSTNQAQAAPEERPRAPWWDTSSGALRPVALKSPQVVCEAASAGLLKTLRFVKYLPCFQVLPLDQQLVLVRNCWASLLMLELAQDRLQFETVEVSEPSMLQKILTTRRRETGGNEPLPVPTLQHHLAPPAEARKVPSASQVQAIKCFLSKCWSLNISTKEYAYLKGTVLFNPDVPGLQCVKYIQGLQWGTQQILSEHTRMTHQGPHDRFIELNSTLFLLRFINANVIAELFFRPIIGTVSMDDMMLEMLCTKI
# DAX1 inh-2 = DAX1 (NR0B1) inhibitors on StAR promoter, primary screen, cell-based, luminescence, SF-1 (NR5A1), full-length DAX-1 | HEK293T StAR-luciferase reporter, SF-1/DAX-1 repression relief | 1.1% of 370,000 active | inhibition, % at 6.8 µM;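 active = inhibition above the mean over all tested compounds plus 3 SD, cut at about 3.6% in these data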;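 also: 0% = DAX-1 cells with DMSO and 100% = cells lacking DAX-1 with DMSO; higher inhibition means more luminescence from relief of DAX-1 repression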
# SMARCA2 activ = SMARCA2 (BRM) function activators, primary screen, cell-based, luminescence, high throughput. activation, % at 9.1 µM. 1% of 370,000 active. MG213 cells, MMTV-luciferase reporter, dexamethasone, overnight; in the data active = activation above about 7.8%;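 also: 0% = vehicle wells and 100% = reference activator wells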
# hcDAF12 agonist = H. contortus DAF-12 nuclear receptor activators, primary screen, cell-based, luminescence, HEK293, lit1-tk-luc reporter | HEK293 hcDAF-12 lit1-tk-luc reporter; 0% DMSO, 100% Δ7-dafachronic acid | activation, % at 6.8 µM | 1.4% of 370,000 active;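 active = activation above the mean of all tested compounds plus 3 SD, cut at about 5.5% in these data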;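 also: 100% = response to 3 µM Δ7-dafachronic acid high control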
# Starred values were filed as active, the others as inactive; x = not tested or not shown.
SMILES,hgDAF-12 ag,ssDAF-12 act,DAX1 inh-1,DAX1 inh-2,SMARCA2 activ,hcDAF12 agonist
O=C(Nc1cccnc1Cl)c1cc(-c2ccco2)on1,13*,0,1,2,3,0
CC(C)c1ccc(NC(=O)c2cccnc2)cc1,8,0,1,3,4,5
CCc1c(C)c2ccc(OCC(=O)NCC3CCC(C(=O)O)CC3)c(C)c2oc1=O (stereo unspecified),11*,-1,2,0,-2,0
COCCCn1c(=O)c2sccc2n(Cc2ccc(C)cc2)c1=O,-2,1.0*,0,0,-3,-1
CCOC(=O)N1CCN(C(=O)C[C@H]2C[C@@]3(C(=O)OC)C(=C[C@H](C(C)C)O[C@@H]3C3CC3)N(Cc3cccc4ccccc34)C2=O)CC1,-5,-1,x,-1,-4,-3
CCOC(=O)c1cnn2c(C)cc(-c3ccc(F)cc3)nc12,12*,0,1,3,5,2
CC(C)[C@H](NC(=O)N1CC(=O)Nc2ccccc21)C(=O)N[C@H](Cc1c[nH]c2ccccc12)C(=O)O,1,1.6*,4,1,-2,3
COc1cccc(CNC(=O)[C@H]2CCCN2C(=O)[C@H]2CCCN2C(=O)c2cccc(OC)c2)c1,0,-1,x,0,-3,-1
CC1CCCCN1CCNC(=O)CC1Oc2ccccc2NC1=O (stereo unspecified),2,3.2*,4.6*,1,1,2
COc1ccc(NC(=S)N2CCCC2)c(OC)c1,2,-1,4.6*,0,0,1
Cc1cc(C)cc(Nc2ncc3c(n2)CCCC3=O)c1,10,0,-1,3.9*,1,5
O=C(N=Nc1c(O)n(Cc2ccccc2)c2ccccc12)c1ccc(O)cc1,8,0,1,3.6*,2,6.0*
Cc1nn(C)c(C)c1CNC(=O)Nc1cccc(Cl)c1,11*,0,2,4.0*,7,2
COc1cc2c3nnc(-c4ccc(F)cc4)c-3cn(Cc3ccccc3)c2cc1OC,-1,0,1,0,19*,0
CCc1ccc(OCc2cnc(Cl)s2)cc1,-1,-2,4.4*,1,1,2
COc1ccc(C2=NN(C(=O)CN3CCCCC3)C(c3ccc(C)cc3)C2)cc1 (stereo unspecified),1,-1,-1,-1,-2,0
CCOc1ccccc1NC(=S)N1CCC(NC(=O)C(C)(C)C)CC1,3,-1,5.0*,-1,0,1
Cc1c(C(=O)NNC(=O)c2ccccc2O)oc2ccccc12,7,1,-1,2,-2,5.8*
C/C(=N/O)c1no[n+]([O-])c1/C(C)=N\O,0,-1,7.2*,0,-4,-1
O=C(O)c1ccccc1N/N=C/c1cc(Br)cc(Br)c1O,7,-1,5.6*,4,5,2
CC(C)(C)OC(=O)NCCCc1ccc2c(c1)[C@]1(CCC[C@@H](OCc3ccccc3)[C@@H]1NC(=O)CCc1ccccc1)C(=O)N2Cc1ccccc1,6,0,x,0,-1,-1
Cc1cnc(C(=O)OCC(=O)c2c[nH]c3ccccc23)cn1,5,0,1,2,0,4
Cc1c(Cl)c([N+](=O)[O-])nn1CC(=O)N1CCN(Cc2ccccc2)CC1,0,-1,4.4*,-1,-5,-1
c1csc(-c2nnc(N3CCCCCC3)c3ccccc23)c1,6,0,1,1,2,0
CNC(=S)N/N=C/c1ccc(N(C)C)cc1,11*,0,3,1,3,3
SMILES,hgDAF-12 ag,ssDAF-12 act,DAX1 inh-1,DAX1 inh-2,SMARCA2 activ,hcDAF12 agonist
CCOC(=O)C1CCN(C(=O)c2cc3cc4ccc(OC)cc4nc3o2)CC1,7,-1,-1,3.8*,7,1
C=CCOc1cccc(C2C(C(=O)c3ccco3)=C(O)C(=O)N2CCN(CC)CC)c1 (stereo unspecified),4,-1,4.7*,0,-3,-1
CSc1nn(CCC#N)c(=O)[nH]c1=O,-2,0,x,1,-1,0
Cc1cccc(-c2ccc3c(c2)C2CC3CCN2Cc2ccc3c(c2)OCO3)c1 (stereo unspecified),0,0,-1,4.0*,-5,-1
Cc1ccc(-c2ccc(SCC(=O)NC3CCCC3)nn2)cc1,0,-1,1,1,-1,0
Cn1c(=O)cc(OCC(=O)N2CCN(c3ccccc3Cl)CC2)c2ccccc21,2,-2,x,-1,-2,-1
CC1CN(S(=O)(=O)c2cc(C(=O)NCCC3=CCCCC3)ccc2Cl)CC(C)O1 (stereo unspecified),6,-1,-1,3.8*,1,1
Oc1cccc(Nc2c3ccccc3nc3ccccc23)c1,1,-1,-1,-1,6,-2
Cc1ccc(-c2nnc(SCC(=O)Nc3ccc(-c4nc5ccc(C)cc5s4)cc3)n2Cc2ccco2)cc1,11*,-1,x,-1,3,-1
O=C1CNC(=O)c2c(nc3n2CCC3)N1,4,-1,-1,0,7.8*,3
Cc1cc(C)cc(NC(=O)Nc2ccc3c(c2)CCC3)c1,3,-1,0,1,-2,-2
Cc1ccc(-c2nc3ccccc3n2C)o1,11*,0,1,3.8*,1,4
Cc1ccccc1N1C(=O)CC2(CCCC2)CC1=O,0,1.1*,0,1,-3,0
Cc1cccc(C(=O)Nc2nc3ncccn3c2-c2ccc(F)c(F)c2)c1,-3,-1,x,-1,-2,-4
O=C(Nn1c(-c2ccc(Br)cc2)nc2ccccc2c1=O)c1ccncc1,13*,0,-1,1,5,5
CC(=O)Nc1ccc2c(c1Br)Cc1ccccc1-2,13*,-1,1,0,-3,0
COC(=O)C1=C(C)N(C)C(=NCc2ccc(C(F)(F)F)cc2)NC1c1cccc(F)c1 (stereo unspecified),3,-1,x,0,1,-1
Cc1cc(NC(=O)Cn2nnc(-c3ccccc3NC(=O)c3ccccc3F)n2)no1,2,1.4*,2,0,3,-1
COc1cc(-n2c(C)cc(O)cc2=O)ccc1Cl,3,0,x,0,0,1
Cc1ccc(-n2c(SCc3nc4ccccc4[nH]3)nnc2-c2ccccn2)cc1,-1,-1,x,0,0,-3
COc1ccc(CN(C)C(=O)Cc2c[nH]c3ccccc23)cc1,1,1,-1,-1,5,6.1*
